In PubChem BioAssay AID652115 (Broad Institute, 2013):
The whole screen tested about 330,000 compounds, of which about 3,800 (1.2%) were called active. No stated cut-off is given here; in the data, active means inhibition above about 15%; inconclusive means no clear call, values can overlap the other calls; inactive means below that. This excerpt belongs to a sample that is enriched for actives.

These compounds were tested against NAD-dependent protein deacylase sirtuin-5, mitochondrial (Homo sapiens) (UniProt Q9NXA8) (assay: blockers of sirtuin-5 deacylase activity – biochemical, fluorescence imaging, single point, set 5, primary screen (AID 652115)). Details: Purified SirT5, succinyl-peptide AMC, trypsin-coupled fluorescence; at 15 µM; active compounds read high.
Chain of NAD-dependent protein deacylase sirtuin-5, mitochondrial (Homo sapiens) (Q9NXA8 whole entry, looked up): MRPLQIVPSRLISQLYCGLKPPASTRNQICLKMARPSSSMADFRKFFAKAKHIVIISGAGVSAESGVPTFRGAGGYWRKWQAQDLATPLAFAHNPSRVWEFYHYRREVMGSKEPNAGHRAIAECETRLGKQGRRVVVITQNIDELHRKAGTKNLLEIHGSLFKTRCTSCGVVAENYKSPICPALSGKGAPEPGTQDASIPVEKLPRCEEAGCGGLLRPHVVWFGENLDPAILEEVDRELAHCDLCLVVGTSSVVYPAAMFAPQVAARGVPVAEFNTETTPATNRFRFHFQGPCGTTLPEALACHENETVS

inhibition, active:
CC1c2nc3ccccc3n2C(CC(=O)NCCCN2CCOCC2)C(=O)N1Cc1ccccc1 (stereo not given) 112%
O=C1NC(c2ccncc2)Nc2sc3c(c21)CCCC3 (stereo not given) 15.5%
COc1ccc(CN(C)C[C@H]2Oc3c(NS(=O)(=O)c4ccccc4)cccc3C(=O)N([C@@H](C)CO)C[C@H]2C)cc1 26.9%

inhibition, inactive:
COc1cc(/C=C2\C(=N)N3N=C(CC(=O)N4CCOCC4)SC3=NC2=O)cc(OC)c1OC -5.1%
CO[C@@H]1CN(C)C(=O)c2cc(NC(=O)c3cnccn3)ccc2OC[C@@H](C)N(C(=O)C2CC2)C[C@@H]1C 2.16%
C[C@H](CO)N1C[C@H](C)[C@@H](CN(C)S(=O)(=O)c2ccc(F)cc2)Oc2cc(C3=CCCC3)ccc2S1(=O)=O -0.634%
CN(C)CC(=O)N1[C@@H](C#N)[C@@H](c2ccccc2-c2ccccc2F)[C@@H]1CO -0.215%
C[C@@H]1CN([C@@H](C)CO)C(=O)c2cc(NC(=O)Nc3ccc(C(F)(F)F)cc3)ccc2O[C@@H](C)CCCCO[C@@H]1CN(C)C(=O)Nc1cccc2ccccc12 -1.14%
Nc1ccccc1-c1cn(CC(=O)Nc2ccon2)nn1 -0.431%
CCCCNC(=O)C[C@@H]1C[C@@]2(C(=O)OCC)CCC=C2N(Cc2ccco2)C1=O 4.42%
CC(C)CCC(C)NC(=O)c1ccc2nccnc2c1 (stereo not given) 7.36%
O=C(N/N=C/c1ccc2c(c1)OCO2)C(=O)N1CCCC1 -0.951%
CCC(=O)N1C[C@@H](C)[C@H](OC)CN(C)C(=O)c2ccc(NC(=O)c3ccc(F)cc3)cc2OC[C@@H]1C -5.95%
COCC#Cc1ccc([C@H]2[C@@H](CO)N3C(=O)CN(C(=O)C4CCCC4)C[C@@H]23)cc1 0.614%
COc1ccc2c3c(n(C)c2c1)[C@H](CO)N(C)CC31CN(S(=O)(=O)c2cccc(C)c2)C1 4.2%
O=C(C[C@H]1CC[C@H]2[C@@H](COC[C@@H](O)CN2C(=O)Nc2ccc(C(F)(F)F)cc2)O1)NC1Cc2ccccc2C1 -1.39%
COCC#Cc1cnc2c(c1)C(=O)N([C@H](C)CO)C[C@@H](C)[C@@H](CN(C)Cc1ccccc1F)O2 1.75%
CC(C)NC(=O)N(C)C[C@@H]1Oc2c(NC(=O)c3cnccn3)cccc2C(=O)N([C@@H](C)CO)C[C@@H]1C -2.42%
Cc1cc(C(=O)Nc2nnc(C3CC3)s2)c(C)s1 -4.14%
Clc1ncn(CCOc2ccccc2)c1Cl -0.177%
